Experiment [1] has as its target Myc proto-oncogene protein (Homo sapiens) (UniProt P01106). As to the kind of experiment: ATG_Myc_CIS: Attagene CIS-FACTORIAL HepG2 Assay for human Myelocytomatosis (Myc) Proto-Oncogene Transcription Factor (AID 2282990). As to conditions: HepG2, Attagene cis-reporter transcription factor activity; actives raise or lower the signal. Summed up: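 Read-out: fluorescent reporter mRNA fragments resolved by capillary electrophoresis after RT-PCR. Human HepG2 liver cells carried transfected cis-element reporter units and were dosed for 24 h. Gain or loss of signal fitted relative to DMSO baseline.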

The nature of experiment [2]: ATG_NF_kB_CIS: Attagene CIS-FACTORIAL HepG2 Assay for human Nuclear Factor Kappa B (NF-kB) (AID 2282991). Conditions: HepG2 Attagene cis-factorial NF-kB reporter mRNA; actives raise or lower the signal. Summed up: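 Endogenous transcription factor activity in HepG2 was captured via cis-regulated reporter constructs; after 24 h dosing, reporter mRNA was reverse-transcribed, amplified, fluorescently labelled and sized by capillary electrophoresis, with activity fitted bidirectionally relative to DMSO.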

Experiment [3] in a line: ATG_NRF2_ARE_CIS: Attagene CIS-FACTORIAL HepG2 Assay for human Nuclear Factor Erythroid 2 Related Factor 2 (NFR2) response to Antioxidant Response Elements (ARE) (AID 2282992).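 On AC50: reporter mRNA level measured by RT-PCR and capillary electrophoresis fluorescence.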 Conditions: HepG2 Attagene ARE/NRF2 reporter, transcription factor activity; actives raise or lower the signal. An outline of the steps: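 Fluorescence intensity of reporter-specific cDNA fragments, separated by capillary electrophoresis, reflects mRNA induction in transfected HepG2 cells at 24 h. Activity is fitted bidirectionally, DMSO serving as baseline.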

The nature of experiment [4]: ATG_Oct_MLP_CIS: Attagene CIS-FACTORIAL HepG2 Assay for human Octamer-Binding Transcription Factor (Oct) (AID 2282993). As to conditions: HepG2 Attagene cis-factorial Oct reporter, mRNA; actives raise or lower the signal. An outline of the steps:
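Read-out: reporter mRNA via RT-PCR plus capillary electrophoresis of 6-FAM-labelled fragments. Transiently transfected HepG2, 24 h exposure, endogenous TF activity on cis elements. Gain or loss of signal fitted relative to DMSO.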

In experiment [5] the target is Cellular tumor antigen p53 (Homo sapiens) (UniProt P04637). As to the kind of experiment: ATG_p53_CIS: Attagene CIS-FACTORIAL HepG2 Assay for human p53 Transcription Factor (AID 2282994). Conditions: HepG2 p53 cis-element reporter, Attagene mRNA; actives raise or lower the signal. An outline of the steps: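 Transiently transfected HepG2 (multiple cis reporter transcription units); exposure 24 h; reporter RNA via RT-PCR, 6-FAM extension, 2 h HpaI digest at 37 C, CE detection; DMSO baseline.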
Chain of Cellular tumor antigen p53 (Homo sapiens) (P04637 whole entry, looked up): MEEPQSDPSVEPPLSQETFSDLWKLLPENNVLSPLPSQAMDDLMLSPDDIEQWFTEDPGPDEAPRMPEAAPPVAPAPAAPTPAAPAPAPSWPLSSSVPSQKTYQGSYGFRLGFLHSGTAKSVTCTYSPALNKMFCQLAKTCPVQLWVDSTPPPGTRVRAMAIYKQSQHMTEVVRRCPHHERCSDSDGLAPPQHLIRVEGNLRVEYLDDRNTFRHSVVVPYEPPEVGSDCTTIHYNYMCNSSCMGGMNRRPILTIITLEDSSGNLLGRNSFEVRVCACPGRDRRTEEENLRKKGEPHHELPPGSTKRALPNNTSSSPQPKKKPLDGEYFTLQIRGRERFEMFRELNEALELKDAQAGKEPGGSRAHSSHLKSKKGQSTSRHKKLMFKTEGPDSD

A short description of experiment [6]: BSK_3C_TissueFactor: BioMAP Diversity Plus: 3C Assay for Tissue Factor Biomarker Activity (AID 2282997). As to conditions: BioMAP 3C HUVEC, tissue factor biomarker readout; actives raise or lower the signal. An outline of the steps: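 Cells used were primary human umbilical vein endothelial cells. They were dosed with chemical, and after 24 h Tissue Factor was quantified by ELISA. Curves were fitted bidirectionally with DMSO as baseline.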

Experiment [7] in a line: BSK_3C_uPAR: BioMAP Diversity Plus: 3C Assay for Urokinase-type plasminogen activator receptor (uPAR) Biomarker Activity (AID 2282998). As to conditions: BioMAP 3C HUVEC, uPAR biomarker ELISA; actives raise or lower the signal. Summed up: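 HUVEC primary cells; 24 h post-dose; uPAR by ELISA; gain or loss of signal fitted bidirectionally vs DMSO baseline.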
Background: An ELISA detects its analyte on a solid surface through an enzyme-linked reagent.

The nature of experiment [8]: BSK_3C_VCAM1: BioMAP Diversity Plus: 3C Assay for Vascular cell adhesion molecule 1 (VCAM1) Biomarker Activity (AID 2282999). Conditions: BioMAP 3C HUVEC, VCAM1 ELISA, cytokine-stimulated; actives raise or lower the signal. Summed up: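 HUVEC primary cells, 24 h compound exposure; VCAM-1 by ELISA; gain/loss of signal fitted bidirectionally vs DMSO baseline.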
Experiment [9] addresses human Peroxisome Proliferator-activated Receptor alpha (PPARa), PPARA (gene 5465) (UniProt Q07869). As to the kind of experiment: ATG_PPARa_TRANS: Attagene TRANS-FACTORIAL HepG2 Assay for human Peroxisome Proliferator-activated Receptor alpha (PPARa) (AID 2283001; active means hit-call score of the fitted dose curve at least 0.9, where 1 is the maximum;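 further: potency for gain of reporter signal over DMSO so agonist or activator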). An outline of the steps:
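HepG2, transient MRTU transfection, 24 h treatment. RT-PCR → FAM labelling → capillary electrophoresis. Fit vs DMSO, positive direction.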

Experiment [10] deals with human Peroxisome Proliferator-activated Receptor delta (PPARd), PPARD (gene 5467) (UniProt Q03181). As to the kind of experiment: ATG_PPARd_TRANS: Attagene TRANS-FACTORIAL HepG2 Assay for human Peroxisome Proliferator-activated Receptor delta (PPARd) (AID 2283002; active means hit-call score of the fitted dose curve at least 0.9, where 1 is the maximum). Summed up: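 Read-out: reporter mRNA induction, quantified by fluorescent RT-PCR products resolved by capillary electrophoresis. Human HepG2 liver cells carried transiently transfected Gal4-UAS reporter constructs with chimeric NR-Gal4 fusions. Cells were dosed for 24 h; DMSO served as baseline.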
Chain of human Peroxisome Proliferator-activated Receptor delta (PPARd), PPARD (gene 5467) (Q03181 whole entry, looked up, the tested form may be a part): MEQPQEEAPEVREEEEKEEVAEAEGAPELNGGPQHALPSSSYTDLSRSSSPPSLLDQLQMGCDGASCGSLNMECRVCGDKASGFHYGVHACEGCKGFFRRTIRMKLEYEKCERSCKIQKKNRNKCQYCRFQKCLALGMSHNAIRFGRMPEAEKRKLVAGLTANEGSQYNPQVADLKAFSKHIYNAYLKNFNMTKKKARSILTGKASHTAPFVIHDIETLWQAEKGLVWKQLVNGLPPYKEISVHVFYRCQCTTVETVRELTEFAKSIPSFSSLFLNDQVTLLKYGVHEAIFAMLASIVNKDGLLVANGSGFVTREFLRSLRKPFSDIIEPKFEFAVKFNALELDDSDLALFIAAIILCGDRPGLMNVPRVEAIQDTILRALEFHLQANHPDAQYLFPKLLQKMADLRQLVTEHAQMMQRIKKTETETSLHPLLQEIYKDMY

Read-out in experiment [11]: Intercellular Adhesion Molecule 1 (ICAM1), ICAM1 (gene 3383)
As to the kind of experiment: BSK_3C_ICAM1: BioMAP Diversity Plus: 3C Assay for Intercellular Adhesion Molecule 1 (ICAM1) Biomarker Activity (AID 2283003). As to conditions: primary human endothelial cells (HUVEC); actives raise or lower the signal. Summed up:
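Chemicals are dosed onto primary human umbilical vein endothelium (3C system). After 24 h, ICAM-1 is measured by ELISA, and responses are fitted bidirectionally relative to DMSO.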

Experiment [12] concerns the target human Retinoic Acid Receptor beta (RARb), RARB (gene 5915) (UniProt P10826). Nature of the experiment: ATG_RARb_TRANS: Attagene TRANS-FACTORIAL HepG2 Assay for human Retinoic Acid Receptor beta (AID 2283004; active means hit-call score of the fitted dose curve at least 0.9, where 1 is the maximum). Summed up:
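HepG2, transient MRTU transfection, NR–Gal4 chimera, 24 h treatment; RT-PCR plus CE fluorescence detection of reporter mRNA; gain of signal vs DMSO.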

For experiment [13], the target named is Retinoic acid receptor alpha (Homo sapiens) (UniProt P10276). Nature of the experiment: ATG_RARa_TRANS: Attagene TRANS-FACTORIAL HepG2 Assay for human Retinoic Acid Receptor alpha (RARa) (AID 2283005; active means hit-call score of the fitted dose curve at least 0.9, where 1 is the maximum). An outline of the steps: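 HepG2 transiently transfected with multiplex GAL4-UAS reporter units including a human RARa–GAL4 chimera; 24 h compound exposure. Reporter mRNA quantified by RT-PCR, 6-FAM labeling and capillary electrophoresis; gain of signal versus DMSO.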
Chain of Retinoic acid receptor alpha (Homo sapiens) (P10276 whole entry, looked up, the tested form may be a part): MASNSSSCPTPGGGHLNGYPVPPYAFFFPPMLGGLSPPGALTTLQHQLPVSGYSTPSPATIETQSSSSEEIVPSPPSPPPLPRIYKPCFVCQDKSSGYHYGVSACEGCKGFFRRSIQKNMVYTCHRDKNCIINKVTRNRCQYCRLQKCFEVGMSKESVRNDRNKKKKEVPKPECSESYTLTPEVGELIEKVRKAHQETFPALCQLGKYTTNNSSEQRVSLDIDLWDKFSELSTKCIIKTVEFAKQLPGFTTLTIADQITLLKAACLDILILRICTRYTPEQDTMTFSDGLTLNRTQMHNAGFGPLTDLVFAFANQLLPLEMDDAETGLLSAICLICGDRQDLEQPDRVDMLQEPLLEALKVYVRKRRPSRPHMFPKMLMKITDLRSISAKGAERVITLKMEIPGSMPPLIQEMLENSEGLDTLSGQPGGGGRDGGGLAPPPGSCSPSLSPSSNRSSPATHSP

Experiment [14] is described as follows: BSK_3C_Proliferation: Cell Proliferation Assessment in the BioMAP Diversity Plus: 3C Assay (AID 2283006).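 On AC50: potency may reflect either rise or fall in cell number versus DMSO.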 Conditions: primary human endothelial cells (HUVEC). Summed up: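 Cells (human umbilical vein endothelial, sub-confluent) receive test chemical; after 48 h they are fixed in 10% trichloroacetic acid, stained with 0.1% SRB and read at 560 nm. Activity is referenced to DMSO, fitting increases and decreases.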

Experiment [15] deals with Nuclear receptor subfamily 1 group I member 2 (Homo sapiens) (UniProt O75469). As to the kind of experiment: ATG_PXR_TRANS: Attagene TRANS-FACTORIAL HepG2 Assay for human Pregnane X Receptor (PXR) (AID 2283008; active means hit-call score of the fitted dose curve at least 0.9, where 1 is the maximum). Summed up: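 Transient HepG2 transfectants carrying multiplexed reporter transcription units; PXR activity read through a Gal4 chimera. 24 h exposure. RT-PCR/CE fluorescence; upward curve fit referenced to DMSO.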
Chain of Nuclear receptor subfamily 1 group I member 2 (Homo sapiens) (O75469 whole entry, looked up, the tested form may be a part): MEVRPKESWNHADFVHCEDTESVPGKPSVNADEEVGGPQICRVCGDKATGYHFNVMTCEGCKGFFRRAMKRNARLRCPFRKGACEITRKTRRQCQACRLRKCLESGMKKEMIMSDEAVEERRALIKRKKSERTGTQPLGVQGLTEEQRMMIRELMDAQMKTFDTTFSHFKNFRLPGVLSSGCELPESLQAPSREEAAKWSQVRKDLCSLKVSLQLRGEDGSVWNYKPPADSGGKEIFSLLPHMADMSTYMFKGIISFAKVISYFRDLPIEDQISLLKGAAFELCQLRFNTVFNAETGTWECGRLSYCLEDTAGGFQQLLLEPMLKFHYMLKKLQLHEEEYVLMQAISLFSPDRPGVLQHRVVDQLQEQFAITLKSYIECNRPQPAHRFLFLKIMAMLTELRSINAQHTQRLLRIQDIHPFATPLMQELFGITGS

Experiment [16] addresses human Retinoic Acid Receptor gamma (RARg), RARG (gene 5916) (UniProt P13631). Nature of the experiment: ATG_RARg_TRANS: Attagene TRANS-FACTORIAL HepG2 Assay for human Retinoic Acid Receptor gamma (RARg) (AID 2283009; active means hit-call score of the fitted dose curve at least 0.9, where 1 is the maximum;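 on AC50: AC50 is for reporter induction above DMSO meaning RARg activation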). An outline of the steps:
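TRANS format measured activity of exogenous NR-GAL4 fusion (RARg) in transfected HepG2 liver cells after 24 h dosing. Induced reporter RNA was detected by RT-PCR/capillary electrophoresis fluorescence, analysed in the positive direction against DMSO.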

Experiment [17] deals with human RAR-related Orphan Receptor beta (RORb), RORB (gene 6096) (UniProt Q92753). As to the kind of experiment: ATG_RORb_TRANS: Attagene TRANS-FACTORIAL HepG2 Assay for human RAR-related Orphan Receptor beta (RORb) (AID 2283010; active means hit-call score of the fitted dose curve at least 0.9, where 1 is the maximum). Summed up: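 Transfect HepG2 with multiple GAL4-UAS reporter transcription units; dose chemicals for 24 h; isolate RNA, reverse-transcribe and PCR-amplify reporter sequences; label, digest and resolve fragments by capillary electrophoresis; fit increases relative to DMSO.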
Chain of human RAR-related Orphan Receptor beta (RORb), RORB (gene 6096) (Q92753 whole entry, looked up, the tested form may be a part): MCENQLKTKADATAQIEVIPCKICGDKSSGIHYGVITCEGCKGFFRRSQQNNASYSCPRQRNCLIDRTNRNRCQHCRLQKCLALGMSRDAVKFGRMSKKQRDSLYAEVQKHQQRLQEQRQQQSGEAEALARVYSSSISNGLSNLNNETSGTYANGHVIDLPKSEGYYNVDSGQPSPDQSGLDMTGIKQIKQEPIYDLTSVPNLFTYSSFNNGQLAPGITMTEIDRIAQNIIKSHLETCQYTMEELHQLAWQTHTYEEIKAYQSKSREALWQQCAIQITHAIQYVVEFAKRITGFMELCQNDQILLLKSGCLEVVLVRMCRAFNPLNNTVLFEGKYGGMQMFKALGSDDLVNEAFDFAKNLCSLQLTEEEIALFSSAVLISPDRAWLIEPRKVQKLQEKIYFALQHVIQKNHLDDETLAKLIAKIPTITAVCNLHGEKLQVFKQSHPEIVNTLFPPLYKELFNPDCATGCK

For experiment [18], the target named is human RAR-related Orphan Receptor gamma (RORg), RORC (gene 6097) (UniProt P51449). Nature of the experiment: ATG_RORg_TRANS: Attagene TRANS-FACTORIAL HepG2 Assay for human RAR-related Orphan Receptor gamma (RORg) (AID 2283011; active means hit-call score of the fitted dose curve at least 0.9, where 1 is the maximum). Summed up:
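Activity is scored as increase in GAL4-UAS reporter mRNA over DMSO, detected by fluorescent RT-PCR and capillary electrophoresis in HepG2 cells transiently expressing a RORg-Gal4 chimera, 24 h after dosing.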

Experiment [19] is described as follows: BSK_4H_Eotaxin3: BioMAP Diversity Plus: 4H Assay for Eotaxin 3 Biomarker Activity (AID 2283000).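 Further: CCL26 protein level quantified by ELISA in parallel with SRB cytotoxicity check.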 Conditions: primary human endothelial cells (HUVEC); actives raise or lower the signal. An outline of the steps:
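Endothelial primary cells (human umbilical vein) exposed to compound for 24 h. ELISA detection of Eotaxin-3.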

Structures are written as SMILES. Values joined by “and” are separate entries in the source; they are usually repeats but may differ in a detail not shown here. Identical values can stand only once. Results filed as inconclusive are left out. Active and inactive are the calls of the source. How the source made its calls, unless noted: active means hit-call score of the fitted dose curve at least 0.9, where 1 is the maximum; inactive means score below 0.9.

Usually AC50 stands for the concentration giving half of the maximal activity seen.

Chain of human RAR-related Orphan Receptor gamma (RORg), RORC (gene 6097) (P51449 whole entry, looked up, the tested form may be a part): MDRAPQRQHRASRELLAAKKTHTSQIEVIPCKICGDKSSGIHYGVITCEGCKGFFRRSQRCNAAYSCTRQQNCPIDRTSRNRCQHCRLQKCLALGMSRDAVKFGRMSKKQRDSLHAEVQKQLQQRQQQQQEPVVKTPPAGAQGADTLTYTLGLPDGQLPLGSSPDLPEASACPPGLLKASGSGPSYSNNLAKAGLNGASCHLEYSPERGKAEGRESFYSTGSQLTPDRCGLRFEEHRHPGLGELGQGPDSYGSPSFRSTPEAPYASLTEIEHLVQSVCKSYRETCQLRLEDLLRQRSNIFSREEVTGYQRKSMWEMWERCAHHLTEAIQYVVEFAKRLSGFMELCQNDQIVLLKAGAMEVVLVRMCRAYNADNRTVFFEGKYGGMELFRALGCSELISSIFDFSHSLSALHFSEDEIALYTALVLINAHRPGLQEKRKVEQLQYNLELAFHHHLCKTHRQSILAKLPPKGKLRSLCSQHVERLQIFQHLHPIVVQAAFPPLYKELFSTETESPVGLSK
Chain of Myc proto-oncogene protein (Homo sapiens) (P01106 whole entry, looked up, the tested form may be a part): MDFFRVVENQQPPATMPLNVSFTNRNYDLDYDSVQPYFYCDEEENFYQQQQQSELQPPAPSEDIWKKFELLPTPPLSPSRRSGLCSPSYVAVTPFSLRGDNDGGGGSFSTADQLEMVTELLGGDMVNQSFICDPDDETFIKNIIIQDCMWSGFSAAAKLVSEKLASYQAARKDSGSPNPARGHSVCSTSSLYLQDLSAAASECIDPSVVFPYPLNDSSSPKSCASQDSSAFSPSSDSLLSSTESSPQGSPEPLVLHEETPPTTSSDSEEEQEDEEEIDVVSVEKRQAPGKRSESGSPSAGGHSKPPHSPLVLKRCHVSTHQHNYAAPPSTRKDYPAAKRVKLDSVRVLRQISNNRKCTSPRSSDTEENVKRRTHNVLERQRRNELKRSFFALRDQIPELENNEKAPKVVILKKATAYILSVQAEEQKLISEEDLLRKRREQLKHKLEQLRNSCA
Chain of human Retinoic Acid Receptor beta (RARb), RARB (gene 5915) (P10826 whole entry, looked up, the tested form may be a part): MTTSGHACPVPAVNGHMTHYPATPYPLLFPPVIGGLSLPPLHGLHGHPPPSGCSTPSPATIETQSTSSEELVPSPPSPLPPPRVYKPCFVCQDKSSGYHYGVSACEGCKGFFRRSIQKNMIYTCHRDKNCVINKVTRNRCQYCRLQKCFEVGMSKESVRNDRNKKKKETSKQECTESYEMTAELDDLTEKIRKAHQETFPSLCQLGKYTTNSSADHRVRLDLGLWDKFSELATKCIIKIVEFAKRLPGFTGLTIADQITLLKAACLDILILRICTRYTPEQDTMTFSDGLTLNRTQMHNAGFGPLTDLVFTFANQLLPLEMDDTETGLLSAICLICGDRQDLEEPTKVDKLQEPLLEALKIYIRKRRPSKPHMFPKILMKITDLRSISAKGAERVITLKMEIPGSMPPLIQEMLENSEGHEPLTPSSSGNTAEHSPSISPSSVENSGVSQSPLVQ
Chain of human Retinoic Acid Receptor gamma (RARg), RARG (gene 5916) (P13631 whole entry, looked up, the tested form may be a part): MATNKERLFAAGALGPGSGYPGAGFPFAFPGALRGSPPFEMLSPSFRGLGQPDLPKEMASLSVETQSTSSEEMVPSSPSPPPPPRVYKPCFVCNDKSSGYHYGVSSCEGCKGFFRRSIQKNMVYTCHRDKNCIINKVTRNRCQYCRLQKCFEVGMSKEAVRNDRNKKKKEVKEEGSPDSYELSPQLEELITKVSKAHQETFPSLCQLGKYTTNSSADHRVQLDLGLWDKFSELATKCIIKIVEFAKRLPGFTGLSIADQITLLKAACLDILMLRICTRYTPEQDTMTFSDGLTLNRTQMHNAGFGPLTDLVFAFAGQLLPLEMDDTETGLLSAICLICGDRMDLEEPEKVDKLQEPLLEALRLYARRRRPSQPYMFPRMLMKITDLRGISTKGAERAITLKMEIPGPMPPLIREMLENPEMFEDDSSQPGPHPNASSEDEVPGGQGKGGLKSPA
Chain of human Peroxisome Proliferator-activated Receptor alpha (PPARa), PPARA (gene 5465) (Q07869 whole entry, looked up): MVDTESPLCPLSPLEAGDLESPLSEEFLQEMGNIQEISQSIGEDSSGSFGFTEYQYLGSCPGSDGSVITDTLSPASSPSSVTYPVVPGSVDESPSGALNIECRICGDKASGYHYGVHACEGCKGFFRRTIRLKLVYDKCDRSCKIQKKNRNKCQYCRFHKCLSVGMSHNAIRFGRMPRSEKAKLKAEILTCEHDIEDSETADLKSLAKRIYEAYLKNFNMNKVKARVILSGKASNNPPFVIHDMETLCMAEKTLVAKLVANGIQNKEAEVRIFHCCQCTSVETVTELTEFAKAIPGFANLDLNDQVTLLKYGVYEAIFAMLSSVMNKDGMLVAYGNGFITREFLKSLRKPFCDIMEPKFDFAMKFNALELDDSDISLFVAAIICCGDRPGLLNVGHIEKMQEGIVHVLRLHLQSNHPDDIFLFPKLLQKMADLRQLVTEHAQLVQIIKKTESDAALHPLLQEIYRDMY

Take `Cn1cnc([N+](=O)[O-])c1Sc1ncnc2nc[nH]c12`: the compound was called inactive in [1], in experiment [2], in experiment [4], in experiment [5], in experiment [6] and in experiment [7]. The outcome in experiment [8], in experiment [10], in [11], in [12], in experiment [13] and in experiment [17] was inactive. Further, the AC50 in experiment [3] is 29.5 µM (active); in experiment [9], 26.4 µM (active); in [14] it was 6.59 µM (active) and 2.94 µM (active) and 9.77 µM (active); in experiment [15], 29.8 µM (active); in experiment [16] it was 26.1 µM (active).

As for `CCCCCCCCCCCCc1ccccc1`, the call in experiment [1], in experiment [2], in experiment [3], in experiment [4], in experiment [5] and in [6] was inactive. Besides, the outcome in experiment [7], in experiment [8], in experiment [10], in experiment [11], in experiment [14] and in [15] was inactive. In experiment [18], the outcome was inactive.

`CC[C@H]1CC[C@H](NCc2cc3c(cc2OC)[C@H]2C[C@H]2C(=O)N3C)[C@H](c2ccccc2)N1`: the result in [1], in experiment [3], in [6], in experiment [7], in experiment [8] and in experiment [19] was inactive. Also, the outcome in experiment [10], in [11], in experiment [12], in experiment [16] and in [18] was inactive. Further, the concentration at half-maximal activity (AC50) in [2] is 45.2 µM (active); in [4], 64.3 µM (active); in [5] it was 100 µM (active); in experiment [14], 28.6 µM (active); in experiment [15], 3.94 µM (active).

On to `COc1cccc(-c2ccc(/C=C\CN3CCCCCC3)cc2Cl)c1`, for which the outcome in [1], in experiment [2], in experiment [5], in experiment [10] and in [18] was inactive. For the same compound, the AC50 in experiment [3] was 9.89 µM (active); in experiment [4], 11 µM (active); in [6] it was 31.5 µM (active); in [7] it was 24.3 µM (active); in [8] it was 33.1 µM (active); in experiment [11], 33.5 µM (active). The figures for the AC50 in experiment [14] and in experiment [15] were 14.2 µM (active) and 4.81 µM (active), respectively.

The record behind these values is PubChem BioAssay (EPA / NIEHS).
